Compound activity from PubChem BioAssay.
Many of the other results were omitted from the sample, so hits are more common in it than they were.
p53null 39C tox = selectivity test: cytotoxicity in p53 null cells, nonpermissive temperature. H1299 p53-null (neo) cells, 39C, ATPlite viability, 24 h. Potency, µM (series often up to 46.1 µM), hits mostly cytotoxic. 0.97% of 55,000 active. AID 904; note: nearly all actives have a fitted effect of over 50% in size
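Luminescent ATP signal reported cell survival after H1299 lines (neo, p53 null; or p53 A138V) received up to 46 uM compound and 24 hr incubation at 39C.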
p53null 32C tox = kills p53 null cells at the permissive temperature | Potency, µM (highest dose often 46.1 µM), usual class: cytotoxic | 0.62% of 55,000 active | H1299-neo p53 null cells, ATP luminescence, 24 h, 32C; note: nearly all actives have a fitted effect of over 55% in size
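Overnight 37C seeding (600 cells/well) of H1299-neo preceded a 24 hr, 32C exposure to compounds up to 46 uM. ATP levels, read by luminescence after 20 min at RT, indicated surviving cells.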
FH mod = Identification of activators of human fumarate hydratase by quantitative high-throughput screening | FH coupled MDH/diaphorase resazurin fluorescence, 15 min | Potency, µM (series often up to 79.9 µM), usual class: inhibitors | 0.22% of 54,000 active | AID 1347055, 2019; note: the screen sought activators but most active calls are inhibition curves; nearly all actives have a fitted effect of over 45% in size
NTMT1 inhibitor = inhibitors of human N-terminal methyltransferase NTMT1; Q9BV86; NTMT1 MTase-Glo SAH luminescence, purified enzyme; Potency, µM (titrated, usually from 114 µM), most hits filed as inhibitors; 2.5% of 59,000 active; AID 1645870; note: nearly all actives have a fitted effect of over 65% in size
Target sequence (Q9BV86 whole entry, looked up): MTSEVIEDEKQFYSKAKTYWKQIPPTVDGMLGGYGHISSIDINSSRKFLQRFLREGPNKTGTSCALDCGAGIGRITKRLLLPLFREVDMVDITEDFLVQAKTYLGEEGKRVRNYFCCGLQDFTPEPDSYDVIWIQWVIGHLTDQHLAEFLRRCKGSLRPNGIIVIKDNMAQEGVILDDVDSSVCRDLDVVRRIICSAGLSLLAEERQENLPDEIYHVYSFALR
GALC G270D up = enhancers of human galactocerebrosidase G270D mutant activity in cells; P54803; 145M-Twi-hGALC-G270D cells (Twitcher mouse brain line with human GALC G270D), HMU-beta-Gal fluorescence, 48 h; Potency, µM (doses to about 57.5 µM), usual class: activators; 0.1% of 45,000 active; AID 1159614; note: nearly all actives have a fitted effect of over 65% in size
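Fluorogenic HMU-b-Gal hydrolysis (0.1 mM final, pH 5.2 citrate-phosphate with 1 mg/mL sodium taurocholate; carbonate stop buffer) measures mutant GALC activity after compound treatment of live 145M-Twi Twitcher brain cells stably carrying human GALC-G270D, with wild-type GALC line alongside; activation sought.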
A number is an active result; - = inactive; ? = inconclusive; . = no result shown; ! = a repeat was not active; [ ] = another dose, or the depositor's remark. Calls come from the whole dose curve; as a rule, active = well fitted curve in the direction sought with a large enough effect; inconclusive = small, poorly fitted or top-dose-only effect, or another doubt; inactive = no such curve, though single readings can be large; an effect the other way counts as inactive or inconclusive.

SMILES | p53null 39C tox | p53null 32C tox | FH mod | NTMT1 inhibitor | GALC G270D up
Oc1c(C(Nc2ccccn2)c2ccccc2F)ccc2cccnc12 (configuration not stated) | 4µM | ? | - | - | -
Oc1c(I)cc(Cl)c2cccnc12 | . | . | - | 50µM | -
CCCS(=O)(=O)c1ncc(Cl)c(C(=O)N(Cc2ccccc2)Cc2ccco2)n1 | ? | 22.4µM | - | - | -
Cc1c(C(=O)OCc2ccco2)[nH]c2c1C(=O)CC(c1ccco1)C2 (configuration not stated) | . | . | . | - | .
Cc1cc(Nc2cccc(Cl)c2)nc2ccc(NC(=O)c3cncc(Br)c3)cc12 | 20µM | - | - | - | -
C[C@H]1c2cccc(O)c2C(O)=C2C(=O)[C@]3(O)C(O)=C(C(N)=O)C(=O)[C@@H](N(C)C)[C@@H]3[C@@H](O)[C@@H]21 | . | . | - | ? | -
CCN(CC)CCCn1c(-c2ccccc2)nc2c(NCc3ccccc3)nc(C)nc21 | . | . | . | - | .
CN1CCN(C2=Nc3ccccc3Nc3ccc(O)cc32)CC1 | . | . | - | - | .
Nc1ccc2cc3ccc(N)cc3nc2c1 | . | . | - | 35.5µM | -
CCc1ccc(NC(=O)CSc2nc(C)c(C(=O)Nc3ccc(Cl)cc3)c(-c3ccc(OC)cc3)c2C#N)cc1 | - | - | - | - | -
CCOC(=O)C1CCN(C(=O)c2ccc3c(c2)sc2nc(-c4ccc(C)cc4)cn23)CC1 | - | - | ? | - | -
CCn1c(=O)cc(OCC(=O)N2CCN(c3ccc(C)cc3)C(C)C2)c2ccccc21 (configuration not stated) | 25µM | - | - | - | -
CC1=C(C)C(=O)OC(C(C)C2C(O)CC3C4C5OC5C5(O)CC(OC6OC(CO)C(OC7OC(C)C(O)C(O)C7O)C(O)C6O)CC(O)C5(C)C4CCC32C)C1 (configuration not stated) | . | . | - | -[12.6 µM] | .
CC/C(=C(/c1ccc(O)cc1)c1ccc(OCCNC)cc1)c1ccccc1 | . | . | . | 11.2µM | .
COc1cc(N2CCOCC2)ccc1Nc1ncc(F)c(Nc2ccccc2NS(C)(=O)=O)n1 | . | . | - | - | .
CCCC(CCC)C(=O)Nc1ccn([C@@H]2O[C@H](CO)[C@@H](O)C2(F)F)c(=O)n1 | . | . | - | - | .
COc1cccc(NC(=O)Nc2cc(-c3cn4cccnc4n3)ccc2OC)c1 | 7.94µM | 15.8µM | - | - | -
CN(C)C/C=C/C(=O)Nc1cc2c(Nc3ccc(F)c(Cl)c3)ncnc2cc1O[C@H]1CCOC1 | . | . | . | 3.16µM | .
CS(=O)(=O)Nc1ccc(-c2nc3ccccc3s2)cc1 | 1.58µM | 3.98µM | - | - | -
CCC(Cc1ccccc1)NC(=O)Cn1nc(C)n2c(cc3occc32)c1=O (configuration not stated) | - | - | - | 89.1µM | -
CCN(c1ccccc1)S(=O)(=O)c1nnc(NC(=O)c2ccco2)s1 | 1µM | ? | - | - | -
Cc1ccsc1CNc1ncnc2ccc(-c3c(C)noc3C)cc12 | . | . | . | - | .
NC(=O)C1CCN(c2nc(-c3ccc(F)cc3)cs2)CC1 | . | . | . | 79.4µM | .
CN1CCc2c(sc3c2C(=O)NC(c2ccc(C(C)(C)C)cc2)N3)C1 (configuration not stated) | - | - | - | 79.4µM | -
Cc1ccc(OCCn2c(CCNC(=O)c3cccc4cc[nH]c34)nc3ccccc32)cc1 | . | . | . | - | .
SMILES | p53null 39C tox | p53null 32C tox | FH mod | NTMT1 inhibitor | GALC G270D up
O=C(/C=C/c1ccc(O)cc1)O[C@H]1[C@H](OC2CCCCC2O)O[C@H](CO)[C@@H](O)[C@@H]1O (some centres not stated) | . | . | - | - | .
O=C(Nc1cccc(-c2nc3ncccc3o2)c1)c1ccc(-c2cccc(Cl)c2Cl)o1 | 10µM | 12.6µM | . | . | .
CCC(Nc1ncnc2nc[nH]c12)c1nc2cccc(F)c2c(=O)n1-c1ccccc1 (configuration not stated) | . | . | - | - | .
CC(=O)c1cccc(NC(=O)c2cc(-c3ccc4c(c3)OCCO4)on2)c1 | 3.16µM | 2µM | - | ? | -
CCC1CCCCN1CCCNC(=O)c1cc2c(=O)n(CC)c3ccccc3c2s1 (configuration not stated) | - | - | - | ? | -
C/C(=C\C(=O)Nc1ccccc1C(=O)O)c1ccc2ccccc2c1 | . | . | - | 28.2µM | .
CCCCC1CCC(C(=O)Nc2ccc(S(=O)(=O)Nc3cc(C)on3)cc2)CC1 (configuration not stated) | . | . | . | - | .
CC(CC1c2ccccc2CCc2ccccc21)CN(C)C (configuration not stated) | . | . | - | 12.6µM | -
Cc1c2cc(c(C(=O)O)c1C)OC1OC(C(O)C(O)C1O)C(O)C(O)C1OC(O2)C(O)C(O)C1O (configuration not stated) | . | . | - | ? | .
Cc1cccc(Nc2nnc(-c3ccc(C)c(S(=O)(=O)N4CCN(C)CC4)c3)c3ccccc23)c1 | 10µM | - | - | - | -
COc1ccc(-n2cnc3cc(N)ccc32)cc1 | - | - | . | . | .
N[C@@H](CCC(=O)O)C(=O)N[C@@H](Cc1c[nH]c2ccccc12)C(=O)O | . | . | . | - | .
COc1ccc2nc(-c3cccc(N)c3)[nH]c2c1 | 8.91µM | 10µM | . | . | .
CCN(c1cc(-c2ccc(CN3CCOCC3)cc2)cc(C(=O)NCc2c(C)cc(C)[nH]c2=O)c1C)C1CCOCC1 | . | . | - | - | .
CC(C)CN(CCNC(=O)c1cc(-c2ccc(Cl)s2)nc2ccccc12)CC(C)C | - | - | - | - | -
Cc1ccc(Nc2nccc(N(C)c3ccc4c(C)n(C)nc4c3)n2)cc1S(N)(=O)=O | . | . | - | 15.8µM! | -
COc1ccc(CNC(=O)CSc2ncc(S(=O)(=O)c3ccc(Br)cc3)c(=O)[nH]2)cc1 | - | - | - | - | -
COC(=O)c1c(SCC(=O)Nc2ccccc2OC)[nH]c2ccccc2c1=O | 7.94µM | ? | - | - | -
C=C[C@H](/C=C\c1ccc(O)cc1)c1ccc(O)cc1 | . | . | - | - | .
COc1ccccc1NC(CC(=O)c1ccccc1)C(=O)OCC(=O)c1ccc(C)c(C)c1 (configuration not stated) | . | 18µM | . | . | .
CCOC(=O)C1=CCCCC1S(=O)(=O)Nc1ccc(F)cc1Cl (configuration not stated) | . | . | . | - | .
CCN(CC)c1ccc(C(=C2C=CC(=[N+](CC)CC)C=C2)c2cc(S(=O)(=O)O)ccc2S(=O)(=O)[O-])cc1 | . | . | - | 28.2µM | -
C/C=C/C=C/C=C/C(=O)O[C@@H]1C=C(CO)[C@](O)(CO)[C@@]2(C)CCCC(C)(C)[C@H]12 | . | . | - | - | .
CCCSc1ccc2nc(NC(=O)OC)[nH]c2c1 | . | . | - | - | -
COc1ccc2nc(C)cc(Nc3ccc(Cl)c(Cl)c3)c2c1 | 12.6µM | ? | - | - | -
COc1ccccc1Nc1nn2c(=O)c3ccc(C(=O)NCCc4ccccc4)cc3nc2s1 | 6.3µM | ? | - | ? | -
